# Among all 2,100 compounds or so, about 770 (37%) were called active.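 How the source made its calls: active means by-eye trace score of 1 for enhancers or -1 for inhibitors, so actives lie on both sides (some results past the limit were not filed as active); inactive means score 0, or 3 fluorescent, or 4 baseline rise.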 The list shows a part of the results.
# Target: G protein-activated inward rectifier potassium channel 2 (Homo sapiens) + G protein-activated inward rectifier potassium channel 1 (Homo sapiens) (UniProt P48051+P48549)
# Sequence (P48051 whole entry, looked up): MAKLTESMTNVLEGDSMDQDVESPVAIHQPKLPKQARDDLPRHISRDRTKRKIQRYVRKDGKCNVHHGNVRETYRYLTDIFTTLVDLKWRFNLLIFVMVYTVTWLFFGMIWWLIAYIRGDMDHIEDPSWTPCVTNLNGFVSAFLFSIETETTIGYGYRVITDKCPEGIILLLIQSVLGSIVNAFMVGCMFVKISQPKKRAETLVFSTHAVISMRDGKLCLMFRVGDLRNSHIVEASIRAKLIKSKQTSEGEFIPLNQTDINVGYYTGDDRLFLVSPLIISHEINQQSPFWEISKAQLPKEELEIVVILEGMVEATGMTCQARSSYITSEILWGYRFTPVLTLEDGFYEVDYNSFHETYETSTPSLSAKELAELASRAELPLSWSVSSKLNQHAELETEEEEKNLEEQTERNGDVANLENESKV
# Sequence (P48549 whole entry, looked up): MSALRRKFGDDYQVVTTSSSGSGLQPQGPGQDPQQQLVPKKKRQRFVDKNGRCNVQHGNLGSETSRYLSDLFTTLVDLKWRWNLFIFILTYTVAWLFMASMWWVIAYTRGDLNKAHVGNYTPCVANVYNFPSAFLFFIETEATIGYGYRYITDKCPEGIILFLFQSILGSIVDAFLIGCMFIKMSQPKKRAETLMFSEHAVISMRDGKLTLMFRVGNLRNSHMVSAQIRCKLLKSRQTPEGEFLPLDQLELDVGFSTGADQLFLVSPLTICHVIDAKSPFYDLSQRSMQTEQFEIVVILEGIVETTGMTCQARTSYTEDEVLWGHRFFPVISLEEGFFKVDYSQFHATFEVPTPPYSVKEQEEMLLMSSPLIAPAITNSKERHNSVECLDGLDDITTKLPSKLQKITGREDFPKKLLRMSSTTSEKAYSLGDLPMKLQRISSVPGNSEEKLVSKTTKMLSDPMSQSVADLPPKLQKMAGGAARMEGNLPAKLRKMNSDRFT
# Test: GIRK1/2 thallium flux modulators, retest, confirmation, cell-based, HEK293 rmGlu8/hGIRK1/2, FluoZin-2 (AID 623911)
# Conditions: HEK293 rmGlu8/hGIRK1/2, thallium flux FluoZin-2; actives lie on both sides; glutamate co-added at its EC20 level
row,Compound,manual score
1,COc1ccc(-c2c3c([nH]c(=S)c2C#N)CCC3)cc1,0 (inactive)
2,CCCCN(CCCC)C(=S)N/N=C/c1c(C)[nH]n(-c2ccccc2)c1=O,1 (active)
3,CSC1=NSC2=NC(=O)/C(=C/c3coc4ccccc4c3=O)C(=N)N12,3 (inactive)
4,Cc1ccc(C(=O)NC(=S)Nc2ccccc2C(F)(F)F)cc1C,0 (inactive)
5,Cc1ccc(/C=N/n2c(-c3cccs3)n[nH]c2=S)cc1,1 (active)
6,CCOC(=O)Cc1csc(NC(=S)NC(=O)c2ccc(C)cc2)n1,1 (active)
7,O=C(CSc1nnc2ccccn12)Nc1nsc(-c2ccccc2)n1,0 (inactive)
8,CN(C(=S)NC(=O)c1ccccc1Br)C1CCCCC1,1 (active)
9,CNC(=S)SCCOc1ccc(C)cc1,3 (inactive)
10,Cc1c(C#N)c2ccccc2n1CC(=O)O,0 (inactive)
11,CC(NC(=O)C1CC=CCC1C(=O)O)C1CC2CCC1C2 (stereo not drawn),0 (inactive)
12,CN(C)S(=O)(=O)c1cc(NC(=O)COC(=O)c2ccc3c(c2)OCO3)ccc1Cl,0.5 (inactive)
13,O=C(NC(=S)N1CCCc2ccccc21)c1ccccc1,1 (active)
14,C=CCNCc1cccn1-c1sc2c(c1C#N)CCCC2,-1 (active)
15,Oc1[nH]c2ccccc2c1N=Nc1nc2ccccc2s1,1 (active)
16,CCN(CC)CCn1c(=S)[nH]c2cc(Cl)ccc2c1=O,0 (inactive)
17,CC1CCCCN1CC(=O)Nc1ccc(Oc2ccccc2)cc1 (stereo not drawn),0 (inactive)
18,N#C/C(=N\Nc1ccc(Cl)cc1)C(=O)c1ccccc1,-1 (active)
19,COC(=O)C(NC(=O)COc1ccccc1)(Nc1nc2c(s1)CCCC2)C(F)(F)F (stereo not drawn),-1 (active)
20,CN(C(=O)CSC1=Nc2ccccc2C2=NC(c3ccccc3)C(=O)N12)C1CCCCC1 (stereo not drawn),-1 (active)
21,CCOP(=O)(c1ccccc1)c1nc(-c2ccccc2C)oc1N1CCCCC1 (stereo not drawn),-1 (active)
22,CCCCCC/C(C)=C1/SC(=S)NC1=O,1 (active)
23,COc1ccccc1NC(=O)C(=O)NNC(=O)c1ccco1,1 (active)
24,C=CCN(CC=C)C(=S)NC(=O)c1ccc(OC)c(Br)c1,1 (active)
25,Cc1nc(C)c(C(=O)Nc2ccc(Oc3ccccc3)cc2)o1,1 (active)
26,Cc1ccsc1/C=N/NC(=O)c1sccc1C,0 (inactive)

row,Compound,manual score
1,C/C(=N\NC(=O)c1cccc(F)c1)c1ccc(Br)s1,1 (active)
2,COC(=O)c1[nH]c2ccc(C)cc2c1NC(=O)CCN1CCN(Cc2ccc3c(c2)OCO3)CC1,-1 (active)
3,Cc1cc(NC(=O)c2ccccc2Oc2ccccc2)no1,0 (inactive)
4,Cc1ccc(Cn2c(SCC(=O)NCC3CCCO3)nc3c(sc4ccccc43)c2=O)cc1 (stereo not drawn),0.5 (inactive)
5,O=C(CN1CCCCC1)Nc1cccc(Oc2ccccc2)c1,0 (inactive)
6,COc1ccc(/C=C/c2nc3sc4c(c3c(=O)o2)CCC4)cc1,3 (inactive)
7,CCCCn1nc(C(=O)N2CCc3ccccc32)c2ccccc2c1=O,-1 (active)
8,C#CCSc1nnc(-c2cccc3ccccc23)o1,0 (inactive)
9,CCc1ccc(/C=c2\s/c(=C\C(=O)C(C)(C)C)[nH]c2=O)cc1,0 (inactive)
10,COc1ccc(C(OC(=O)c2cccs2)C(=O)NCC2CCCO2)cc1 (stereo not drawn),0 (inactive)
11,O=c1c2cc(N3CCOCC3)ccc2[nH]c(=S)n1Cc1ccc(Cl)cc1,0 (inactive)
12,CCOC(=O)C1=NNC(C(=O)c2ccc(OC)cc2)C1c1ccccc1 (stereo not drawn),0 (inactive)
13,Cc1ccccc1NC(=O)C(=O)NC(C)CCc1ccccc1 (stereo not drawn),0 (inactive)
14,O=C1c2ccccc2NC(c2ccc(-c3cccc(Cl)c3)o2)N1O (stereo not drawn),0.5 (inactive)
15,Cc1ccc(C)c(NC(=S)c2nc3ccccc3s2)c1,0 (inactive)
16,COc1ccc(CNC(=O)CSCc2ccccc2Cl)cc1,0 (inactive)
17,O=C(NC(=S)Nc1ccc(N2CCOCC2)c(Cl)c1)c1cncc(Br)c1,1 (active)
18,O=C(c1ccco1)N1CCN(c2ncnc3scc(-c4cccs4)c23)CC1,-1 (active)
19,Cc1ccc(-c2nnc(SCC(=O)Nc3cccc(C(=O)N4CCOCC4)c3)n2C)cc1,-0.5 (inactive)
20,Cc1cc(-c2n[nH]c(=S)n2/N=C/c2ccc(Br)s2)n[nH]1,0 (inactive)
21,COc1ccccc1NC(=O)COc1ccc(Br)cc1CO,0 (inactive)
22,C/C(=N\NC(=S)Nc1cccc(C)c1)c1cccc(N)c1,0 (inactive)
23,Cn1cc(CCC(=O)NCc2ccc3c(c2)OCO3)c2ccccc21,0 (inactive)
24,CSc1nc2ccccc2cc1/C=C(\C#N)c1cccc(C)c1,0 (inactive)
25,O=C(C1CCN(S(=O)(=O)c2cccc3cccnc23)CC1)N1CC=C(c2ccccc2)CC1,-1 (active)
26,Cc1sc2nc(C3CC3)nc(SCC(=O)N3CC(=O)Nc4ccccc43)c2c1C,0 (inactive)

row,Compound,manual score
1,C/C(CC(C)(C)C1CCCCC1)=N\NC(N)=S,0 (inactive)
2,O=C(NC(=S)N1CCc2ccccc21)c1ccccc1Br,1 (active)
3,Oc1c(N=Nc2ccccn2)ccc2ccccc12,1 (active)
4,S=C(N/N=C/c1ccc(Cl)cc1)N1CCOCC1,1 (active)
5,CC(NC(=O)c1ccccc1NC(=O)CSc1nnnn1C)c1ccccc1 (stereo not drawn),0 (inactive)
6,Cc1ccc2nc(NCc3ccccc3)[nH]c2c1,-1 (active)
7,CCCCCCc1cc2cc(-c3nnc(-c4cc(OC)c(OC)c(OC)c4)o3)c(=O)oc2cc1O,3 (inactive)
8,C=CCn1c(SCC(=O)Nc2sccc2C(N)=O)nc2ccc(Cl)cc2c1=O,0 (inactive)
9,CC1(C)Cc2nc(NCCN3CCOCC3)c(C#N)cc2CO1,0 (inactive)
10,CC1(C)Cc2c(sc3[nH]c(=S)n(Cc4ccco4)c(=O)c23)CO1,1 (active)
11,CCc1nnc(NS(=O)(=O)c2ccc(NC(=S)NC(=O)c3ccccc3)cc2)s1,0 (inactive)
12,Fc1ccc(/C=N/NC(=S)Nc2ccc(Cl)cc2)cc1F,0 (inactive)
13,CCOc1ccc(N2C(=O)CC(SC(=NC)Nc3ccc(F)cc3)C2=O)cc1 (stereo not drawn),0 (inactive)
14,CCC(CC)c1nnc(NC(=O)c2ccc3ccccc3n2)s1,0 (inactive)
15,CCOC(=O)CSc1nnc(-c2ccccc2OC)o1,-0.5 (inactive)
16,CN(C)CCNc1ncnc2c1cnn2-c1ccc(Cl)cc1,0 (inactive)
17,CCOCc1c(C(=O)OCC(=O)Nc2ccc(C)c(S(=O)(=O)N(C)C)c2)oc2ccccc12,1 (active)
18,C=CCNC(=O)C1CC(=O)N(c2ccc(OCC(=O)Nc3ccccc3)cc2)C1 (stereo not drawn),0 (inactive)
19,CC(C)(C)NC(=O)C(=O)NNC(=O)c1ccc(C(C)(C)C)cc1,1 (active)
20,Cc1ccc(C)c(NC(=S)NNC(=O)c2csc(C(C)C)c2)c1,1 (active)
21,CCCCn1c(SCC(N)=O)nc2c(sc3ccccc32)c1=O,0 (inactive)
22,O=C(Nc1nc(=O)c2ccccc2s1)c1ccccc1,1 (active)
23,CCn1c(NC(=S)Nc2ccccc2)nc2ccccc21,0 (inactive)
24,CC(=O)Nc1ccc(NC(=O)CSc2nccn2Cc2ccccc2)cc1,0 (inactive)
25,COc1cccc(-c2cc(C(=O)NC3CCCC3)no2)c1,0 (inactive)
26,Cn1c(=O)c(NCCO)c2c3c(cccc31)C(=O)c1ccccc1-2,3 (inactive)

row,Compound,manual score
1,Cc1cccc(/C=C/C(=O)c2cc(Br)ccc(=O)c2O)c1,1 (active)
2,CO/N=C(\Cn1ncc(N2CCCC2)c(Br)c1=O)c1ccc(Cl)cc1,-1 (active)
3,COc1ccc(-c2onc(C)c2-c2ccc(C(=O)OC(C)C)o2)c(O)c1,0 (inactive)
4,CCOC(=O)N1CCC(n2c(=S)[nH]c3ccccc3c2=O)CC1,0 (inactive)
5,Cc1cccc(NC(=S)NC(=O)c2cc(-c3ccccc3)nc3ccccc23)c1,0 (inactive)
6,CCCn1c(=O)c2ccccc2n2c(SCC(=O)N3CCc4ccccc4C3)nnc12,-1 (active)
7,O=C(CSc1nc2ccccc2[nH]1)NC1CCCc2ccccc21 (stereo not drawn),0 (inactive)
8,O=C(Nc1nc(-c2cc3ccccc3oc2=O)cs1)c1ccc(Br)o1,0 (inactive)
9,CCc1cc2cc(C)ccc2nc1SCC(=O)N1CCN(C(=O)c2ccco2)CC1,0 (inactive)
10,CSCSC1=C(C#N)C(c2ccc(Cl)cc2)C(C(C)=O)=C(C)N1 (stereo not drawn),0 (inactive)
11,CC(C)C1Cc2c(sc3[nH]c(=S)n(Cc4ccccc4)c(=O)c23)CO1 (stereo not drawn),1 (active)
12,Cc1ccc(-c2csc3nc[nH]c(=S)c23)cc1C,1 (active)
13,CCn1c(SCc2nc(-c3ccccc3)no2)nc2ccccc21,0 (inactive)
14,COC(=O)Nc1nnc(Cc2ccc(Cl)cc2)s1,0 (inactive)
15,CC(C)(C)c1ccc(SCC(N)=O)cc1,0 (inactive)
16,COc1cc(CNc2ccc(N3CCCC3)cc2)ccc1OCc1ccccc1,0 (inactive)
17,CC1CCc2c(sc(NC(=O)C(=O)NCc3ccco3)c2C#N)C1 (stereo not drawn),0 (inactive)
18,Cc1ccccc1C(=O)Nc1ccc2nc3n(c(=O)c2c1)CCC3,0 (inactive)
19,Cn1c(=O)c2c(nc3sccn32)n(C)c1=O,0 (inactive)
20,CCOC(=O)c1c(CNCCN(CC)CC)n(C)c2cc(Br)c(OC)cc12,-1 (active)
21,Cc1ccccc1NC1=NC(=S)N(c2ccccc2)C12CCOC(C)(C)C2 (stereo not drawn),1 (active)
22,CCOC(=O)c1c(NS(=O)(=O)c2ccc(Br)cc2)sc2c1CCC2,1 (active)
23,CCC1(C)CC(c2csc(N)n2)CCO1 (stereo not drawn),0 (inactive)
24,O=C(N/N=C(\c1ccccc1)c1cccnc1)C(O)(c1ccccc1)c1ccccc1,-1 (active)
25,COc1ccccc1NC(=O)COc1ccc(C(F)(F)F)cc1[N+](=O)[O-],0 (inactive)

# Reference: PubChem BioAssay AID623911 (Vanderbilt High Throughput Screening Facility, 2012)
